Screening results deposited in PubChem BioAssay by several laboratories.
Measles CPE: compounds protecting cells from measles virus cytopathic effect, primary screen, measles RdRp inhibitor project, single point, MLSMR library, absorbance | Measles virus-infected cells, CPE protection | protection (pct of control), % at 4 µM | 1.5% of 140,000 active; in the data active = protection mostly above about 24%, no sharp cut-off; inactive = mostly below about 26%
MT1-MMP txn act: MT1-MMP promoter reporter activation – cell-based, luciferase luminescence, primary screen | HT1080 MT1-MMP promoter luciferase reporter, overnight; hits give high values | activation factor at 10 µM | 0.16% of 86,000 active;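 active = activation factor of at least 2 for MT1-MMP transcription at 10 µM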
Smad3 inh: Smad3/FoxH1 peptide binding inhibitors, primary screen, biochemical, TR-FRET. Mothers against decapentaplegic homolog 3 (Homo sapiens), P84022. TR-FRET Smad3/Dy647-FoxH1 peptide binding, europium anti-His. inhibition, % at 25 µM. 0.29% of 88,000 active;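 active = compounds that reduce the energy-transfer binding signal between the protein and its labelled peptide by more than half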
Target sequence (P84022 whole entry, looked up): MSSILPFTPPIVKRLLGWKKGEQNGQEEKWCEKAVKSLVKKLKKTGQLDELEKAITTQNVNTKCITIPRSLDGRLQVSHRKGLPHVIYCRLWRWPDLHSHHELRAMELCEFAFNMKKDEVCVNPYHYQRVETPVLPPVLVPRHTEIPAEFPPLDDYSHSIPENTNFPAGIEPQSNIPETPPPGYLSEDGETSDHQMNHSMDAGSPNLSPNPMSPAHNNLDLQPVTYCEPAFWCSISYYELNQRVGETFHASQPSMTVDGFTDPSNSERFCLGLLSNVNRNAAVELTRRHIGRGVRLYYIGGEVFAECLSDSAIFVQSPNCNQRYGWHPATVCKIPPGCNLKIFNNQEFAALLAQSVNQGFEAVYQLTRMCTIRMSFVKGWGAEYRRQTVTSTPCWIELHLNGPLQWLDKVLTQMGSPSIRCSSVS
Hits are given with their value; 0 = inactive; - = not tested or not shown. Hits are enriched below; roughly 1.7% of the tested compounds scored in any of these assays.

SMILES	Measles CPE	MT1-MMP txn act	Smad3 inh
COc1cccc(C(=O)Nc2cnc(NC(=O)c3ccco3)cc2C)c1	0	0	0
C[C@H](C(=O)c1ccccc1)[C@@H](c1ccccc1)N1CCOCC1	-	-	0
CC(C)C(=O)NC(c1ccccc1)c1cc([N+](=O)[O-])c2cccnc2c1O (stereo not given)	0	-	-
Oc1ccc2ccccc2c1CN(Cc1c(O)ccc2ccccc12)C1CCCCC1	-	-	0
CCOc1ccccc1NC(=S)N1CCC(c2nc3ccccc3o2)CC1	0	-	-
CCOC(=O)N1CCN(C(=O)CCC(=O)N2CCOc3ccc(C)cc32)CC1	0	0	0
C#CC[N+](C)(C)CCCCCCCCCC	28	-	-
O=C(O)CC(CC(=O)O)C(=O)O	-	-	0
CN1CCN(Cc2ccc(-c3ccc(Cl)cc3)o2)CC1	0	0	0
CCOC(=O)c1c(C)oc2c1c(C(c1cccnc1)N1CCCCC1)c(O)c1ccccc12 (stereo not given)	0	0	74
COC(=O)C1(Cc2ccccc2)C=C2C(=C(C(C)C)C(=O)C2C)CN1 (stereo not given)	-	2.1	-
Cn1c(=O)c2c(nc(SCC(=O)NCc3ccco3)n2C)n(C)c1=O	33	0	0
CCc1ccc(OCC(=O)NC(NC(=S)Nc2ccccc2C)C(Cl)(Cl)Cl)cc1 (stereo not given)	0	-	-
COC(=O)C(C)Sc1nc2c(cnn2-c2ccc(C)cc2)c(=O)[nH]1 (stereo not given)	58.6	0	0
COc1ccc(-n2nnnc2-c2ccccc2)cc1	0	0	0
OC(CNCCC1C=Nc2ccccc21)Cn1c2ccc(Cl)cc2c2cc(Cl)ccc21 (stereo not given)	0	-	-
OCCNCCCCOc1ccc(F)cc1	48	0	0
CC1CCCCN1C(=O)CSc1nnc(CSc2ncccn2)n1C (stereo not given)	0	0	73
CC1CCc2c(sc(NC(=O)CSc3ncnc4c3cnn4-c3ccccc3Cl)c2C#N)C1 (stereo not given)	0	0	0
FC(F)(F)c1cc(C(F)(F)F)c2ccc(Oc3ccccc3)nc2n1	43	-	-
CC(=O)NC(CCS(C)(=O)=O)C(=O)Nc1ccc(C)c(F)c1 (stereo not given)	57	0	0
CCCCCCCCSc1n[nH]c(N)n1	0	-	-
Cc1ccc(C)c2c3c([nH]c12)-c1nonc1CC3	74	0	0
CCOC(=O)C1=C(CC)OC(N)=C(C#N)C1c1cc(OC)ccc1OC (stereo not given)	0	0	-
CN(C)c1ccc(CNC(=O)C2(C)C=CCN2C(=O)c2ccccc2)cc1 (stereo not given)	-	0	-
SMILES	Measles CPE	MT1-MMP txn act	Smad3 inh
S=c1nc[nH]c2c1ncn2Cc1ccco1	-	-	65
CCOC(=O)N1CCN(Cc2nc(-c3ccc(OC)cc3)no2)CC1	-	0	-
CCOC(=O)CCSc1nc(C)c2cc(C)ccc2n1	0	0	0
CN(C)CC[C@@H](C(=O)C(C)(C)C)c1ccccn1	-	-	0
CNC(=O)C1(C)C=CCN1C(=O)OC (stereo not given)	-	0	-
COc1ccc(S(=O)(=O)NCC(c2cccnc2)N2CCN(c3ccccc3OC)CC2)cc1C (stereo not given)	0	0	0
O=C(CN(C(=O)C1CSC(=O)C1)c1ccccc1F)NCc1ccc2c(c1)OCO2 (stereo not given)	63	0	0
COCCN(C(=S)Nc1ccc(OC)cc1)C1CCN(C(C)C)CC1	0	-	-
COCCCNC(=S)NNC(=O)Cn1nc(C)c(Br)c1C	0	-	-
Nc1nc(=O)c2[nH]cnc2n1O	-	-	0
COc1ccccc1-n1c(SCC(=O)Nc2ccc3c(c2)OCO3)nc2c(c1=O)SCC2	0	-	0
O=C(CCCCl)Oc1ccc2cc(-c3ccc4ccccc4n3)c(=O)oc2c1	0	-	-
Cc1cccc(NC(=O)CSc2nnc(CSc3nc(C)cc(C)n3)n2Cc2ccco2)c1	0	0	0
O=C(Nc1ccccc1)N1CCn2c(nc3ccccc32)C1	48	0	0
O=S(=O)(O)c1ccc2c(N=Nc3c(O)ccc4ccccc34)cccc2c1	-	-	0
O=C1CC(c2ccc(F)c(Br)c2)C2=C(CCCC2=O)N1 (stereo not given)	0	2.3	0
O=C(CCSCCc1ccccn1)Nc1ccccn1	0	0	0
COc1ccc(CCNC(=O)c2cc(-c3ccccc3OC)on2)cc1OC	45	0	0
O=C(Cc1cccs1)Nc1cc(SCCO)cc([N+](=O)[O-])c1	102.2	-	-
CCOC(=O)CCSc1nc(C)c2ccccc2n1	56	0	0
COc1cc(-c2[o+]c3cc(O)cc(O)c3cc2O)cc(O)c1O	-	-	0
CCCc1nn(C)c2c1C(c1ccncc1)C(C#N)=C(N)O2 (stereo not given)	39.8	0	0
O=C(Cc1ccccc1)NCc1ccc2c(c1)OCO2	0	0	0
Cc1cc(Oc2ccc(Cl)cc2)nc(-c2ccccc2O)n1	31	0	0
CCCCCOc1ccc(NC(=O)CSc2cccc3cccnc23)cc1	0	-	-
SMILES	Measles CPE	MT1-MMP txn act	Smad3 inh
CCn1c(SCC(=O)Nc2cc(C)on2)nnc1-c1ccco1	35	0	0
Clc1ccc(-n2nnnc2-c2ccccc2)cc1	52	0	0
CC(C)CNC(=O)CC(=O)N/N=C/c1cccs1	25	-	-
CCNC(=O)COC(=O)c1csc2c1CCCC2	0	-	-
O=C(O)[C@H](CCc1ccccc1)N1C(=O)c2ccccc2C1=O	-	-	0
Cc1cc(C)c(C)c(S(=O)(=O)N2CCC(C(=O)Nc3ccccc3N3CCOCC3)CC2)c1C	0	-	-
COc1cc(NC(=O)c2ccco2)c(OC)cc1NC(=O)CCC(=O)Nc1cc(C)ccc1C	0	0	0
O=C(C1Cc2ccccc2CN1S(=O)(=O)c1ccc(F)cc1)N1CCOCC1 (stereo not given)	0	0	0
Cc1ccc(C(=O)CN(C(=O)c2ccc(Cl)c(Cl)c2)N2C(=O)C3C4C=CC(C4)C3C2=O)cc1 (stereo not given)	0	-	-
COc1cccc(/C=N/NC(=O)c2nc(-c3ccccc3)cc(-c3ccccc3)n2)c1O	0	-	-
CCC(Sc1nc2c(cnn2-c2ccccc2)c(=O)[nH]1)C(=O)OC (stereo not given)	0	0	0
C[C@H](CN(C)C)C(O)(c1ccccc1)c1ccccc1	-	-	0
CC(OC(=O)c1cc(-c2cccnc2)nc2ccccc12)C(=O)Nc1ccc2ccccc2c1 (stereo not given)	0	-	-
Cc1ccc2[nH]c(=O)c(CN(Cc3cccs3)Cc3nnnn3CC3CCCO3)cc2c1 (stereo not given)	0	0	0
Cc1ccc(-n2nnnc2-c2cnc(N3CCCC3)nc2C(F)(F)F)cc1	0	-	-
CC(C)OC(=O)c1cccc(NC(=O)c2ccccc2)c1	0	2.1	0
CCOc1ccc(/C=N/OCC(=O)Nc2ccc(OCc3ccccc3)cc2)cc1OC	0	-	-
CCOc1cc(N2CCOCC2)c(OCC)cc1NC(=O)COC(=O)c1cccc2ccccc12	0	-	-
CC1(C)CC(=O)C(C=NCCN2CCNC2=O)=C(O)C1	35	-	-
NNC(=O)C12CC3CC(C1)CC(n1ncnn1)(C3)C2	0	-	-
Cc1c(C(=O)O)oc2c1/C(=N\O)CC(C)(C)C2	44	-	-
C=CCSc1nc2c(N)ncnc2n1[C@H]1O[C@H](CO)[C@@H](O)[C@@H]1O	-	-	0
